# Sampled rows, rich in hits. Any-hit rate of the full collection: about 3.2%.
# Rv3671c inh: Rv3671c (M. tuberculosis) protease inhibition. 320,000 compounds, 0.048% hits. inhibition, % at 5.96 µM. P9WHR9; in the data active = inhibition above about 38%;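 also: extracellular domain of Rv3671c used as enzyme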
# Mtb bLac sens: beta-lactam sensitization of Mtb H37Rv. inhibition, % at 25 µM. AID 434955. 330,000 compounds, 0.27% hits. M. tuberculosis H37Rv growth with meropenem, percent inhibition; call rule not given here;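 also: growth measured after seven days incubation then overnight dye step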
# Mtb UGM inh: Mtb UDP-galactopyranose mutase inhibition. P9WIQ1. purified UGM, fluorescence polarization probe displacement. inhibition, % at 10 µM. 320,000 compounds, 0.06% hits; in the data active = inhibition above about 10%, passing the limit was not always enough
# Target sequence (P9WIQ1 whole entry, looked up): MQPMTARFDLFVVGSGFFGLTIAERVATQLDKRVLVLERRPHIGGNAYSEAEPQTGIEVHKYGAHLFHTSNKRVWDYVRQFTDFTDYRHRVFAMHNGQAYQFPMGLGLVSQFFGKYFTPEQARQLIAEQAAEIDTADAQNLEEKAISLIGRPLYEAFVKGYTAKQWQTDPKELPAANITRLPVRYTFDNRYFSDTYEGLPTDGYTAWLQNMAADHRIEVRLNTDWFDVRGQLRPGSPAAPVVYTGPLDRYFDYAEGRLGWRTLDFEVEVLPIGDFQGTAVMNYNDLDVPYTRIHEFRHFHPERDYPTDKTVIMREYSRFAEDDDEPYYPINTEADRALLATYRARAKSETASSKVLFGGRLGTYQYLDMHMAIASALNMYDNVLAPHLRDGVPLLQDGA
# GDH-TPI counter-1: counter-screen for M. tuberculosis FBA inhibitors: GDH-TPI coupled enzymes; GDH-TPI coupled enzyme counterscreen, NADH absorbance; inhibition, % at 4.8 µM; 360,000 compounds, 1.2% hits; AID 588335; in the data active = inhibition above about 30%
# FBA Mtb inh: inhibits M. tuberculosis FBA enzyme. inhibition, % at 1 µM. 360,000 compounds, 2.3% hits. AID 588726. P9WQA3. purified M. tuberculosis FBA, fluorescence read-out
# SSB-PriA inh: blocks PriA binding to SSB C-terminal tail; AlphaScreen SSBct-PriA binding, biotinylated peptide; inhibition, % at 33 µM; 430,000 compounds, 0.6% hits; AID 1272365; in the data active = inhibition mostly above about 37%, no sharp cut-off; inactive = mostly below about 20%
# Mtb FBA inh conf: confirmation of M. tuberculosis fructose-bisphosphate aldolase inhibitors | purified M. tuberculosis FBA, fluorescence read-out | AID 651616 | inhibition, % at 1 µM | shares compounds with FBA Mtb inh | 5,600 compounds, 78% hits
# GDH-TPI counter-2: GDH-TPI inhibition counter-screen for FBA inhibitors; shares compounds with FBA Mtb inh; GDH-TPI coupled enzyme counterscreen, fluorescence; inhibition, % at 1 µM; 5,600 compounds, 81% hits; AID 652141; in the data active = inhibition above about 10%
# Numbers stand for hits; 0 = inactive; - = no result shown; + = active, no number. Rule as the data show it, unless noted: active = inhibition above about 27%; inactive = the rest.
SMILES,Rv3671c inh,Mtb bLac sens,Mtb UGM inh,GDH-TPI counter-1,FBA Mtb inh,SSB-PriA inh,Mtb FBA inh conf,GDH-TPI counter-2
O=C(Nc1cccc2ccccc12)N1CCN(c2ccccc2)CC1,0,0,0,0,27.1,0,115.1,99.9
CCCc1cc(-n2ccnc2C)n2c(nc3ccccc32)c1C#N,0,0,0,0,0,0,-,-
CN(C)c1ccc(C=NNC(=S)SCN2C(=O)C3CCC(C)(C2=O)C3(C)C)cc1 (stereo not drawn),-,-,-,-,-,0,-,-
COCCCNC(=O)CCC(=O)Nc1ccc2nc(N3CCOCC3)cc(C)c2c1,0,0,0,0,88,0,0,0
COCCCn1c(C(=O)N2CC(C)OC(C)C2)cc2c(=O)n3cccc(C)c3nc21 (stereo not drawn),0,0,0,0,74,0,+,+
Cc1c(C)c2ccc(OCC(=O)N3CCC(C(=O)O)CC3)cc2oc1=O,0,0,0,0,102.6,0,0,0
O=C(NCC1(c2ccc(F)cc2)CC1)C(=O)Nc1ccc2c(c1)OCCO2,-,-,-,-,-,0,-,-
CCOc1ccc2nc(C)cc(C(=O)O)c2c1,0,0,0,0,87,0,74,51
CCCCCCCCCCCCc1ccc(O)c2ncccc12,-,-,-,-,-,0,-,-
CCNC(=O)C1Cc2ccccc2N1C(=O)c1cc(Cl)ccc1OC (stereo not drawn),-,-,-,-,-,0,-,-
OCc1nc(-c2ccccn2)cs1,-,-,-,-,-,0,-,-
Cc1ccc(OC(=O)CCS(=O)(=O)c2ccc(C)cc2)cc1,0,0,0,0,0,0,-,-
O=C(Nc1cccc2ccccc12)N1CCN(c2ncccn2)CC1,0,0,0,0,49.7,0,+,+
COC(c1ccccc1)c1nnc(CCC(=O)N(C)CCCC2CCCC2)o1 (stereo not drawn),0,0,0,0,28,0,123,100
CC(=O)Nc1cccc(-c2cn3ccccc3n2)c1,0,0,0,0,43,0,40,41
CC(=O)COc1ccc2c(C)c(-c3ccc(Cl)cc3)c(=O)oc2c1,-,-,-,-,-,0,-,-
Cc1cc(C)cc(Oc2coc3cc(OC(=O)c4cccnc4)ccc3c2=O)c1,0,0,0,0,32,0,47,36
CCOc1ccccc1/C=C/c1cc(C(=O)O)c2ccccc2n1,0,0,0,0,28.9,0,91.3,70.9
COCCCNC(=O)Cc1c(C)c2c(cc(C)c3c(C)c(C)oc32)oc1=O,-,-,-,0,0,0,-,-
CCOc1ccc(N=c2oc3cc(O)ccc3cc2C(=O)NCC2CCCO2)cc1 (stereo not drawn),0,0,0,0,55.7,0,38.6,36.4
CNc1nccc(-c2ccc(F)cc2)c1C#N,0,0,0,0,32,0,145,96
O=C1/C(=C/c2ccncc2)SC(=S)N1Nc1ccccc1,0,0,0,0,0,0,-,-
Cc1cc2nn(-c3ccc(F)cc3)nc2cc1N,0,0,0,46,54,0,179,136
CC(C)C1NC(C(=O)O)Cc2c1[nH]c1ccccc21 (stereo not drawn),0,0,0,0,44.7,0,163.5,141.5
COC(=O)c1sccc1NN=Cc1cccc(OC)c1O,-,-,-,-,-,0,-,-
SMILES,Rv3671c inh,Mtb bLac sens,Mtb UGM inh,GDH-TPI counter-1,FBA Mtb inh,SSB-PriA inh,Mtb FBA inh conf,GDH-TPI counter-2
CCOC(=O)COc1ccccc1C=NNC(=O)c1cc2c(ccc3ccccc32)o1,-,-,-,-,-,0,-,-
N#Cc1c(Nc2ccccc2)c(/C=N/N=C/c2ccccc2)c[nH]c1=O,0,0,0,0,0,-,-,-
COc1cc(NC(=O)NCC(c2ccc3c(c2)CCN3C)N2CCOCC2)cc(OC)c1 (stereo not drawn),-,-,-,-,-,0,-,-
Cn1cc(S(=O)(=O)N2CCCN(C(=O)c3ccno3)CC2)cn1,-,-,-,-,-,0,-,-
CN(C)C(=O)CSc1nc2ccc([N+](=O)[O-])cc2s1,-,-,-,-,-,0,-,-
O=C(c1ccc(Cl)s1)N1CCSC(c2ccccc2)CC1 (stereo not drawn),-,-,-,-,-,0,-,-
O=C(Nc1nnc(SCc2cccc([N+](=O)[O-])c2)s1)c1ccccc1Cl,-,-,-,-,-,0,-,-
Cc1ccc(COC(=O)c2ccc(C3Nc4ccccc4S(=O)(=O)N3)cc2)cc1 (stereo not drawn),-,-,-,-,-,0,-,-
CCNc1nn(CC(=O)NCc2cccc(OC)c2)c(N)c1-c1nc(-c2ccccc2C)no1,-,-,-,-,-,0,-,-
CC(=O)N(C(C)=O)c1ncc2c([nH]c3ccccc32)c1C#N,0,0,0,0,38,0,+,189

# Screening results: PubChem BioAssay, several laboratories
